Activity calls are given as the source filed them. Rule for the calls: active = hit-call score of the fitted dose curve at least 0.9, where 1 is the maximum; inactive = score below 0.9.

One may read the AC50 as the concentration giving half of the maximal activity seen.

Experiment [1] is described as follows: ATG_PBREM_CIS: Attagene CIS-FACTORIAL HepG2 Assay for human Phenobarbital-responsive Enhancer Module (PBREM) (AID 2282955). Particulars: HepG2 PBREM cis-reporter, Attagene multiplexed transcription; actives raise or lower the signal. The gist of the method:
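Readout: reporter mRNA, fluorescent RT-PCR fragments separated by capillary electrophoresis. System: HepG2 transiently transfected with cis-regulated reporter units. Exposure: 24 h. Analysis: bidirectional, DMSO baseline.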

Experiment [2] addresses Paired box protein Pax-6 (Homo sapiens) (UniProt P26367). Put plainly: ATG_Pax6_CIS: Attagene CIS-FACTORIAL HepG2 Assay for human Paired Box 6 (PAX6) (AID 2282956). To be noted: HepG2 CIS-FACTORIAL PAX6 reporter transcription, RNA readout; actives raise or lower the signal. The gist of the method: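 Fluorescent RT-PCR products separated by capillary electrophoresis report PAX6-linked promoter mRNA in HepG2 cells 24 h post-dose. Curves fitted bidirectionally, DMSO as negative control.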

The nature of experiment [3]: ATG_RORE_CIS: Attagene CIS-FACTORIAL HepG2 Assay for human RAR-related Orphan Receptor Element (RORE) (AID 2282959). To be noted: HepG2 Attagene cis-factorial RORE reporter, mRNA; actives raise or lower the signal. The gist of the method:
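Measured here: transcript induction of a cis-regulated reporter in HepG2 cells transiently transfected via FuGene 6. After 24 h, RNA was processed by RT-PCR and fluorescent capillary electrophoresis; DMSO defined baseline activity.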

Experiment [4] can be described thus: ATG_Sox_CIS: Attagene CIS-FACTORIAL HepG2 Assay for human SRY-box transcription factor (SOX) (AID 2282960). Particulars: HepG2 Attagene cis-factorial SOX reporter, mRNA; actives raise or lower the signal. The gist of the method:
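Using transiently transfected HepG2 cells, reporter transcription driven by cis elements was assessed 24 h after dosing. Signal was fluorescence of capillary-separated RT-PCR products, with DMSO defining baseline activity.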

The target in experiment [5] is Transcription factor Sp1 (Homo sapiens) (UniProt P08047). In words: ATG_Sp1_CIS: Attagene CIS-FACTORIAL HepG2 Assay for human Specificity Protein 1 (Sp1) (AID 2282961). Particulars: HepG2 Sp1 cis-reporter transcription, actives raise or lower the signal. The gist of the method:
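After transient transfection of HepG2 cells with cis-promoter reporter units and 24 h chemical treatment, reporter transcripts were quantified by RT-PCR and capillary electrophoresis fluorescence. Gain- and loss-of-signal fitted against DMSO.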

Experiment [6] is described as follows: ATG_SREBP_CIS: Attagene CIS-FACTORIAL HepG2 Assay for human Sterol Regulatory Element Binding (SREBP) (AID 2282962). To be noted: HepG2 Attagene cis-factorial SREBP reporter, mRNA; actives raise or lower the signal. The gist of the method: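 Endogenous factor activity is measured in HepG2 through multiplexed reporter units under cis-element control. Following a 24 h incubation, reporter transcripts are reverse-transcribed, PCR-amplified and sized by capillary electrophoresis; activity is fitted in both directions relative to DMSO.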

Experiment [7] addresses Signal transducer and activator of transcription 3 (Homo sapiens) (UniProt P40763). In words: ATG_STAT3_CIS: Attagene CIS-FACTORIAL HepG2 Assay for human Signal Transducer and Activator of Transcription 3 (STAT3) (AID 2282963). Particulars: HepG2, Attagene cis-factorial STAT3 reporter transcription; actives raise or lower the signal. Put shortly: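 Uses human liver HepG2 transiently carrying cis-regulated reporter transcription units. Following 24 h dosing, reporter mRNA induction was detected by RT-PCR and capillary electrophoresis, analysed bidirectionally versus DMSO.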

The nature of experiment [8]: ATG_PXRE_CIS: Attagene CIS-FACTORIAL HepG2 Assay for human Pregnane X Receptor Element (PXRE) (AID 2282957). Particulars: HepG2 Attagene CIS-FACTORIAL PXRE reporter, mRNA; actives raise or lower the signal. Put shortly:
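Read-out: fluorescence of reporter-specific RT-PCR products resolved by capillary electrophoresis, fitted bidirectionally relative to DMSO. Human HepG2 liver cells carried transfected cis-promoter reporter units and were exposed to chemicals for 24 h.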

A short description of experiment [9]: ATG_TA_CIS: Attagene CIS-FACTORIAL HepG2 Assay for human TA Basal Promoter (AID 2282964). To be noted: HepG2 Attagene CIS-factorial TA basal promoter reporter; actives raise or lower the signal. The gist of the method: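 Read-out: fluorescent reporter-transcript fragments resolved by capillary electrophoresis after RT-PCR and HpaI digestion. Source: HepG2 cells carrying transiently transfected multi-reporter cis constructs, treated 24 h. Endpoint fitted bidirectionally relative to DMSO.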

Experiment [10] is described as follows: ATG_PPRE_CIS: Attagene CIS-FACTORIAL HepG2 Assay for human Peroxisome Proliferator-activated Response Element (PPRE) (AID 2282958). Particulars: HepG2 PPRE cis-element reporter, Attagene transcription factor profiling; actives raise or lower the signal. The gist of the method:
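After human HepG2 hepatoma cells were transiently transfected with cis-promoter reporter constructs, they were exposed to test chemicals for 24 hours. Reporter RNA was then reverse-transcribed, PCR-amplified, FAM-labeled, HpaI-digested and quantified by capillary electrophoresis.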

Paired box protein Pax-6 (Homo sapiens), sequence (P26367 whole entry, looked up): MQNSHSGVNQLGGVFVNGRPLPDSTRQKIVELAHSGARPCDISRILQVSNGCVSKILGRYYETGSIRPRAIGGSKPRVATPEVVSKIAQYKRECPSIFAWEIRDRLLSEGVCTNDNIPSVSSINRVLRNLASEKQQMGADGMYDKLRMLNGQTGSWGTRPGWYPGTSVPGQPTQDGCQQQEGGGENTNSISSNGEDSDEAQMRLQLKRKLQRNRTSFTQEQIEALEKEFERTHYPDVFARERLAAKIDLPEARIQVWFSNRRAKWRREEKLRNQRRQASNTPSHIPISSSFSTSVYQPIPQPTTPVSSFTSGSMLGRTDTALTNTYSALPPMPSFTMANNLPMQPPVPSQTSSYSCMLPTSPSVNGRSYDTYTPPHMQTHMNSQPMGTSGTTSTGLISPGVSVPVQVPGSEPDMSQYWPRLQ
Transcription factor Sp1 (Homo sapiens), sequence (P08047 whole entry, looked up): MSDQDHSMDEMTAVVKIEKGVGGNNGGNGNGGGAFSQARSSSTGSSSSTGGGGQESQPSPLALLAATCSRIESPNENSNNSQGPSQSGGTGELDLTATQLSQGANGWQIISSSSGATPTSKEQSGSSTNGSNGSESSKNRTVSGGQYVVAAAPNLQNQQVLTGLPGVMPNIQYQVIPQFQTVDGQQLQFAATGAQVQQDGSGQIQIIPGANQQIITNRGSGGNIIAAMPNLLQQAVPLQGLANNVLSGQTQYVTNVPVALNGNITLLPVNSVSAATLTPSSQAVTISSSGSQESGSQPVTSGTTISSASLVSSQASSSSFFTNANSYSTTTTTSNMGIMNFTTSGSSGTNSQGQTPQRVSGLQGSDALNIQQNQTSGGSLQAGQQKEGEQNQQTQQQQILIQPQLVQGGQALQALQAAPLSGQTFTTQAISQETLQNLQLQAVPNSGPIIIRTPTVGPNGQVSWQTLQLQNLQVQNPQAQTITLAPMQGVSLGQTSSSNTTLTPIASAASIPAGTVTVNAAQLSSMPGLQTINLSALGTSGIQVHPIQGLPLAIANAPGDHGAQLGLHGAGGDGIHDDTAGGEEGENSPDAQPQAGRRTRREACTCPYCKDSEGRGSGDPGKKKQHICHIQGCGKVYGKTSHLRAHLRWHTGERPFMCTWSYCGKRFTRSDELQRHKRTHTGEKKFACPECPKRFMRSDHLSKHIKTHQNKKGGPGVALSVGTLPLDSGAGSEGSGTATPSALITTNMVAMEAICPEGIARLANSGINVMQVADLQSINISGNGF
Signal transducer and activator of transcription 3 (Homo sapiens), sequence (P40763 whole entry, looked up): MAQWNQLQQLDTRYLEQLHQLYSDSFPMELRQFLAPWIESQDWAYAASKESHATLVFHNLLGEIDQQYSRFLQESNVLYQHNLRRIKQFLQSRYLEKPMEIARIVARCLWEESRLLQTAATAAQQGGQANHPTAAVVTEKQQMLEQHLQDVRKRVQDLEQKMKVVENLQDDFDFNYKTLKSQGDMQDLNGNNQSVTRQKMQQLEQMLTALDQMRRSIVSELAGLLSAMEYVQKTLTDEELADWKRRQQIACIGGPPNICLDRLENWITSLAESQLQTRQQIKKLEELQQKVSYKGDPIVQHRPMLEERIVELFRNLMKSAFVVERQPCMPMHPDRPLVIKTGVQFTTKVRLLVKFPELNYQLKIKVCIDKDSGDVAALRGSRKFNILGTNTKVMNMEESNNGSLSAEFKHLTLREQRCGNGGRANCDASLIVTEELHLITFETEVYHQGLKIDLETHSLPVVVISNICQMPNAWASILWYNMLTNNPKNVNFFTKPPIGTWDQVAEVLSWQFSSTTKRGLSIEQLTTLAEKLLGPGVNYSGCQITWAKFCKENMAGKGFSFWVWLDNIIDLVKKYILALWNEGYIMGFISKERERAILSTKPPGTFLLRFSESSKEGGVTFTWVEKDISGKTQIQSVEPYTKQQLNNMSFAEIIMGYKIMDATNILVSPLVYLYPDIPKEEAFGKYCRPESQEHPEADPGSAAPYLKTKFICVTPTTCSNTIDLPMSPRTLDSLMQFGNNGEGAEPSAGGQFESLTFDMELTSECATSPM

Regarding `CCCCCCCCCCC`, the outcome in [1], in experiment [2], in experiment [3], in experiment [4], in experiment [5] and in [6] was inactive. Further, the molecule was classed as inactive in experiment [7].

On to `Cc1nc(C)nc(N2C[C@@H](C)N(c3ccnc([C@@H](C)O)n3)[C@@H](C)C2)n1`, for which the molecule was classed as inactive in experiment [2], in [8], in [3], in experiment [4], in experiment [5] and in experiment [6]. Also, the result in experiment [7] and in experiment [9] was inactive.

As to `O=c1[nH]cc(F)c(=O)[nH]1`, the call in experiment [2], in experiment [10], in experiment [3], in experiment [4], in experiment [5] and in [7] was inactive. Moreover, the outcome in experiment [9] was inactive. In addition, the AC50 in experiment [6] is 18.3 µM (active).

For `CCCCCCCC=O`, the molecule was classed as inactive in [2], in experiment [8], in experiment [3], in [4], in [5] and in experiment [6]. Further, the molecule was classed as inactive in experiment [9]. For the same molecule, the AC50 in experiment [7] was 37.7 µM (active).

Consider `COC(=O)c1ccc(O)cc1`, for which the result in experiment [2], in [8], in experiment [10], in [4], in [5] and in experiment [6] was inactive. Further, the call in [7] was inactive.

For `C=CCOC(=O)c1ccccc1C(=O)OCC=C`, the molecule was classed as inactive in [2], in [3], in experiment [4], in experiment [5], in experiment [6] and in [7]. Further, the AC50 in experiment [8] is 26.7 µM (active).

On to `Nc1ccc(S(=O)(=O)c2ccc(N)cc2)cc1`, for which the outcome in [2], in [10], in experiment [3], in experiment [4], in experiment [5] and in experiment [6] was inactive. Besides, the molecule was called inactive in experiment [7].

For the molecule `CCCCOC(=O)CCCCCCCCC(=O)OCCCC`, the result in experiment [1], in experiment [2], in experiment [3], in experiment [4], in experiment [5] and in experiment [6] was inactive. For the same molecule, the molecule was classed as inactive in [7] and in experiment [9].

Regarding `CC(=O)Oc1ccccc1C(=O)O`, the call in experiment [2], in experiment [3], in [4], in [5], in experiment [6] and in experiment [7] was inactive. Further, the AC50 in experiment [8] was 26.9 µM (active).

On to `O=[N+]([O-])C(CO)(CO)CO`, for which the molecule was classed as inactive in experiment [2], in experiment [10], in [3], in experiment [4], in experiment [5] and in experiment [6]. The call in experiment [7] was inactive.

Turning to `CCCCN(CCCC)CCCC`, the outcome in [1], in [2], in experiment [3], in [4], in experiment [5] and in experiment [6] was inactive. The call in experiment [7] and in experiment [9] was inactive.

In the case of `CCCCCCCCCCCCCCCCCC(=O)O`, the molecule was classed as inactive in experiment [2], in experiment [8], in experiment [3], in experiment [4], in experiment [5] and in experiment [6]. The call in experiment [7] and in [9] was inactive.

Take `NC(=O)Cn1c(=O)cc(CCN2CCN(c3nccc4sccc34)CC2)c2ccc(F)cc21`: the molecule was classed as inactive in experiment [2], in experiment [10], in experiment [3], in experiment [4], in [5] and in [7]. Besides, the AC50 in experiment [8] is 5.72 µM (active); in [6], 18.4 µM (active).

Take `Clc1cc(Cl)c(Cl)cc1Cl`: the call in experiment [2], in experiment [8], in experiment [10], in experiment [3], in experiment [4] and in experiment [5] was inactive. The outcome in [6], in [7] and in experiment [9] was inactive.

Consider `O=C(N[C@@H](Cc1ccccc1)[C@@H](O)C(=O)N1C[C@@H](O)[C@@H](O)C1)c1cc2cc(Cl)ccc2[nH]1`, for which the result in [2], in experiment [8], in experiment [10], in experiment [3], in experiment [4] and in experiment [5] was inactive. Further, the call in experiment [6] and in experiment [7] was inactive. Moreover, in [9], the AC50 is 128 µM (active).

Take `NS(=O)(=O)c1cc2c(cc1Cl)NCNS2(=O)=O`: the call in experiment [2], in [3], in experiment [4], in [5], in experiment [6] and in experiment [7] was inactive. Also, the molecule was called inactive in experiment [9].

For the molecule `CC(CO)OC(C)CO` (stereo unspecified) (tested in a mixture with another compound), the result in [2], in experiment [8], in [10], in experiment [3], in experiment [4] and in [5] was inactive. The result in experiment [6] and in experiment [7] was inactive.

Consider `CN1CCN(Cc2cc(-c3ccc4[nH]c(=O)oc4c3)co2)[C@@H](c2ccc(F)cc2)C1`, for which the outcome in [1], in experiment [4], in experiment [5] and in experiment [7] was inactive. Moreover, the AC50 is 47.4 µM (active) in [2], 33 µM (active) in experiment [6] and 33 µM (active) in experiment [9].

Turning to `CN1CCCC1=O`, the outcome in experiment [2], in [3], in experiment [4], in [5], in experiment [6] and in experiment [7] was inactive.

As to `NCCO`, the molecule was called inactive in experiment [2], in experiment [8], in [3], in experiment [4], in experiment [5] and in experiment [6]. Besides, the outcome in experiment [7] and in experiment [9] was inactive.

Consider `CCOC(=O)C(C)(C)Oc1ccc(Cl)cc1`, for which the call in [2], in [8], in [10], in experiment [3], in experiment [4] and in [5] was inactive. For the same molecule, the result in experiment [6], in experiment [7] and in experiment [9] was inactive.

`CC(C)c1ccc(C(=O)N=C(N)N)cc1S(C)(=O)=O`: the outcome in experiment [1], in experiment [2], in experiment [3], in [4], in experiment [5] and in experiment [6] was inactive. The result in experiment [7] and in experiment [9] was inactive.

On to `CCCCCCCCCCO`, for which the result in [2], in experiment [3], in [4], in [5], in [6] and in [7] was inactive. Besides, the molecule was classed as inactive in experiment [9].

As for `Nc1nc(N)c2nc(CNc3ccc(C(=O)N[C@@H](CCC(=O)O)C(=O)O)cc3)cnc2n1`, the result in [1], in [2], in [3], in experiment [4], in experiment [5] and in experiment [6] was inactive. For the same molecule, the molecule was called inactive in [7].

On to `CNCc1cc(F)ccc1Oc1ccc(Cl)c(Cl)c1`, for which the molecule was classed as inactive in [2], in [10], in experiment [3], in [4], in experiment [5] and in experiment [6]. The outcome in [7] was inactive. The AC50 in experiment [8] is 7.83 µM (active).
